Test results published in paper PMC4336329 (PLoS ONE, 2015).
Out of some 310,000 compounds screened, about 2,200 (0.71%) showed an effect of 50% or more. Effects have a minus sign here. The entries come from a sample that favours strong results as a whole.

What follows are compounds tested against human ether-à-go-go-related gene (hERG) potassium channel (human, UniProt Q12809) (assay: primary screen, population patch clamp on CHO cells stably expressing hERG; higher = less effect of the substance).
Chain of human ether-à-go-go-related gene (hERG) potassium channel (Q12809 whole entry, looked up): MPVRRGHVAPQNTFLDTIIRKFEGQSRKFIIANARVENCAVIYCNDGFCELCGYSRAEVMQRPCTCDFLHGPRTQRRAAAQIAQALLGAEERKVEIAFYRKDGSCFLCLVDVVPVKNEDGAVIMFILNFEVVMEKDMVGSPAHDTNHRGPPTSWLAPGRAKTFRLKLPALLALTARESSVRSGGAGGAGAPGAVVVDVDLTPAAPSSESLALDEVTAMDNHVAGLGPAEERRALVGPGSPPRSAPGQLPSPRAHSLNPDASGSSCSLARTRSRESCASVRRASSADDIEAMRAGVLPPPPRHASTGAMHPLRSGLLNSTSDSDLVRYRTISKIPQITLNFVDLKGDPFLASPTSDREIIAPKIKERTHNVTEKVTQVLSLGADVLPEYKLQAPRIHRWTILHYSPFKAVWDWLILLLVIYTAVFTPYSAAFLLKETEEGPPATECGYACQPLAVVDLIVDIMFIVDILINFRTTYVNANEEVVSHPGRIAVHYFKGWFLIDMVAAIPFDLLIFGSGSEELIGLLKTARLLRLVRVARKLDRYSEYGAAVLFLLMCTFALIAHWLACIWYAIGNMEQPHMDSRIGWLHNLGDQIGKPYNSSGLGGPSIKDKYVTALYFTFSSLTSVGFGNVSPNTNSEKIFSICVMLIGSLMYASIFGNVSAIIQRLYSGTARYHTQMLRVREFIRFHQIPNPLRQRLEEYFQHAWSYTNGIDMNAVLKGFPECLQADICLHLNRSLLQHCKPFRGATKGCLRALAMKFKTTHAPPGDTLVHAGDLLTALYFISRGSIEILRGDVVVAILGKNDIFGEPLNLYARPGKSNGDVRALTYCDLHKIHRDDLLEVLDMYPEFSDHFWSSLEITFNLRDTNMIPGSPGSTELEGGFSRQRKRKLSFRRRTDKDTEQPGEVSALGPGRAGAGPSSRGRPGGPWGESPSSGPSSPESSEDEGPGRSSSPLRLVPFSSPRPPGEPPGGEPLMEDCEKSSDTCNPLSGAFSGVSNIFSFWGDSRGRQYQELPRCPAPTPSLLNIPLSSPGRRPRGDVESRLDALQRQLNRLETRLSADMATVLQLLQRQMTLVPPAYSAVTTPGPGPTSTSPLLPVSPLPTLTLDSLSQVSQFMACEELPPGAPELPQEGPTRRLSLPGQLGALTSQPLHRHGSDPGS

Compared with `Cc1ccc(NC(=O)CN(C)C(=O)Cn2c(=O)oc3ccccc32)cc1`, `CCN(CC)S(=O)(=O)c1cc(C(=O)N(C)CC(=O)Nc2ccc(Cl)cc2)ccc1Cl` is lower in “hERG current change (%, negative = inhibition) at 1uM” value: 7.84% for the first, -1.15% for the second.

Going from `CC1CC(C)(C)NC(=S)N1CCCC(=O)N1CCN(c2ccc(F)cc2)CC1` (stereo not drawn) to `CCN(Cc1ccccc1)C(=O)CN1C(=S)NC(C)(C)CC1C` (stereo not drawn), the “hERG current change (%, negative = inhibition) at 1uM” value rises from -4.06% to 3.12%.

First: CCCN(CCC)C(=O)Nc1cc(Cl)ccc1OC
Second: CN(CCC#N)C(=O)COc1ccc(Br)cc1Cl
The “hERG current change (%, negative = inhibition) at 1uM” value of the first is higher: 14.4% for the first, 3.5% for the second.

Going from `CCOC(CNC(=O)Cn1nc(C)c2ccccc21)OCC` to `CCCc1cc(C(=O)O)c2ccccc2n1`, the “hERG current change (%, negative = inhibition) at 1uM” value falls from 8.42% to -0.521%.

First: CCCCn1nnc(NC(=O)c2ccc(-c3ccccc3)cc2)n1
Second: CCOC(=O)CNc1c(-c2ccccc2)nc2ccc(Cl)cn12
The “hERG current change (%, negative = inhibition) at 1uM” value of the first is higher: 13.7% for the first, -27.6% for the second.

Going from `CC(C)(C)c1csc(NC(=O)c2c(F)c(F)c(F)c(F)c2F)n1` to `CC(C)c1csc(CN2CCN(Cc3ccc(F)c(F)c3)C(CCO)C2)n1` (stereo not drawn), the “hERG current change (%, negative = inhibition) at 1uM” value rises from -2.19% to 2.23%.

Compared with `O=C(c1cc(-c2ccccc2)nc2ccccc12)N1CCN(c2ccccn2)CC1`, `O=C(c1cc(-c2ccncc2)nc2ccccc12)N1CCN(c2ccccn2)CC1` is lower in “hERG current change (%, negative = inhibition) at 1uM” value: 1.88% for the first, -64% for the second.

First: O=C(c1cc(-c2ccncc2)nc2ccc(Br)cc12)N1CCN(c2ccccn2)CC1
Second: COc1ccc(C(=O)N2CCN(c3ccccn3)CC2)cc1
The “hERG current change (%, negative = inhibition) at 1uM” value of the first is lower: -9.18% for the first, 6.53% for the second.

First: CCCCCCCC(=O)Nc1ccc(C(=O)N/N=C/c2cccc([N+](=O)[O-])c2)cc1
Second: CC(CCc1ccccc1)NC(=O)COC(=O)c1ccc([N+](=O)[O-])cc1 (stereo not drawn)
The “hERG current change (%, negative = inhibition) at 1uM” value of the first is higher: 12.6% for the first, 5.37% for the second.

Compared with `O=C(CCSc1ccccc1)OCn1nnc2ccccc2c1=O`, `CCOC(=O)n1c(=O)n(Cc2ccccc2Cl)c2ccccc21` is lower in “hERG current change (%, negative = inhibition) at 1uM” value: 13.7% for the first, 10.3% for the second.

Compared with `O=C(COc1ccccc1)N1CCN(S(=O)(=O)c2cccs2)CC1`, `N#Cc1ccc(OCC(=O)N2CCN(S(=O)(=O)c3cccs3)CC2)cc1` is lower in “hERG current change (%, negative = inhibition) at 1uM” value: -7.49% for the first, -54.7% for the second.

First: N#Cc1ccc(OCC(=O)N2CCN(S(=O)(=O)c3ccc(Cl)s3)CC2)cc1
Second: O=C(COc1ccc(Cl)cc1)N1CCN(Cc2ccccc2)CC1
The “hERG current change (%, negative = inhibition) at 1uM” value of the first is lower: -22.7% for the first, 3.32% for the second.

First: COc1cccc(CN2CCN(Cc3nc(C(C)C)cs3)CC2CCO)c1 (stereo not drawn)
Second: CC(C)c1csc(CN2CCN(Cc3ccccc3)C(CCO)C2)n1 (stereo not drawn)
The “hERG current change (%, negative = inhibition) at 1uM” value of the first is lower: -20% for the first, 10.1% for the second.

Going from `Cc1ccc(CN2CCN(Cc3nc(C(C)C)cs3)CC2CCO)cc1` (stereo not drawn) to `CC(C)c1csc(CN2CCN(Cc3ccc(F)cc3)C(CCO)C2)n1` (stereo not drawn), the “hERG current change (%, negative = inhibition) at 1uM” value rises from -50.8% to -4.26%.

Going from `CCOc1ccc(CN2CCN(Cc3nc(C(C)C)cs3)CC2CCO)cc1` (stereo not drawn) to `O=C(COc1ccc(Cl)cc1)N1CCN(Cc2ccc3c(c2)OCO3)CC1`, the “hERG current change (%, negative = inhibition) at 1uM” value rises from -85.5% to -6.58%.

Compared with `Cc1ccc(S(=O)(=O)NC(=O)NCc2ccc(Cl)cc2)cc1`, `Cc1ccc(S(=O)(=O)NCCC(=O)NC(C)CCc2ccccc2)cc1` (stereo not drawn) is lower in “hERG current change (%, negative = inhibition) at 1uM” value: 10.1% for the first, -10.7% for the second.

Compared with `COC(=O)C1C(=O)C2=C(CC1C)NC(C)=C(C(=O)OCc1ccc(OC)cc1)C2c1ccc(C)o1` (stereo not drawn), `CCOC(=O)CNc1c(-c2ccc(OC)cc2)nc2ccc(Cl)cn12` is lower in “hERG current change (%, negative = inhibition) at 1uM” value: 0.03% for the first, -68.4% for the second.

Going from `O=S(=O)(c1ccc(F)c(F)c1)N1CCN(Cc2ccc3c(c2)OCO3)CC1` to `COc1ccc(S(=O)(=O)N2CCN(C/C=C/c3ccccc3)CC2)cc1F`, the “hERG current change (%, negative = inhibition) at 1uM” value rises from -9.04% to 8.5%.

Going from `Cc1c(NC(=O)c2ccc3c4c(cccc24)CC3)c(=O)n(-c2ccccc2)n1C` to `CCN(CC)c1ccc(C2NC(=O)NC(C)=C2C(=O)Nc2ccccc2)cc1` (stereo not drawn), the “hERG current change (%, negative = inhibition) at 1uM” value rises from 15.3% to 17.3%.

First: CC(=O)c1cccc(-n2nnnc2SCC(=O)Nc2cc(C)on2)c1
Second: Cc1cccc(NC(=O)CSc2nnnn2C)n1
The “hERG current change (%, negative = inhibition) at 1uM” value of the first is lower: 12.1% for the first, 12.6% for the second.

Compared with `c1coc(-c2nnc(SCc3cn4ccccc4n3)o2)c1`, `Cc1ccc2nc(CSc3nnc(-c4ccco4)o3)cc(=O)n2c1` is lower in “hERG current change (%, negative = inhibition) at 1uM” value: -2.53% for the first, -54% for the second.

Compared with `Cc1ccc2nc(CSc3nnc(-c4ccco4)n3-c3ccccc3)cc(=O)n2c1`, `COc1ccc(-n2c(SCC(=O)N/N=C/c3ccccc3OCC(=O)O)nc3ccccc3c2=O)cc1` is higher in “hERG current change (%, negative = inhibition) at 1uM” value: -2.87% for the first, 11.6% for the second.

Compared with `NC(=O)c1nsc(C(=O)N(c2ccccc2F)C(C(=O)NCc2ccccc2)c2ccc(O)cc2)c1N` (stereo not drawn), `Fc1ccc(-n2cc(CNCCc3cccnc3)c(-c3ccccc3Cl)n2)cc1` is lower in “hERG current change (%, negative = inhibition) at 1uM” value: 8.51% for the first, -10% for the second.

Compared with `O=C(c1sc2cc(Cl)ccc2c1Cl)N1CCN(CCc2ccccn2)CC1`, `Cl.O=C(c1ccc(Cl)cc1)N1CCN(CCc2ccccn2)CC1` is lower in “hERG current change (%, negative = inhibition) at 1uM” value: -36.6% for the first, -53.7% for the second.

Going from `COc1ccc(C(=O)N2CCN(Cc3ccccn3)CC2)cc1.O=C(O)C(=O)O` to `COc1ccc(C(=O)N2CCN(CCc3ccccn3)CC2)cc1.Cl`, the “hERG current change (%, negative = inhibition) at 1uM” value falls from 3.65% to -66.6%.

First: O=C(c1ccccc1)N1CCN(CCc2ccccn2)CC1
Second: Cc1ccccc1NC(=O)N1CCN(C/C=C/c2ccccc2)CC1
The “hERG current change (%, negative = inhibition) at 1uM” value of the first is higher: 16.3% for the first, 11% for the second.

Compared with `COCCn1c(C)cc(/C=C2\NC(=S)N(C)C2=O)c1C`, `CCc1c(C)c2c(C)[nH]nc2oc1=O` is higher in “hERG current change (%, negative = inhibition) at 1uM” value: 9.65% for the first, 10.5% for the second.

Compared with `C=CCN(c1ccccc1)S(=O)(=O)c1cccc(C(=O)NCC(c2ccccc2OC)N2CCCC2)c1` (stereo not drawn), `COc1ccc(S(=O)(=O)N2CCN(C/C=C/c3ccccc3)CC2)cc1NC(C)=O` is lower in “hERG current change (%, negative = inhibition) at 1uM” value: -12.9% for the first, -54.2% for the second.

Going from `Fc1ccc(-n2cc(CNCCc3ccccn3)c(-c3ccccc3Cl)n2)cc1` to `Fc1ccc(-n2cc(CNCCc3ccncc3)c(-c3ccccc3Cl)n2)cc1`, the “hERG current change (%, negative = inhibition) at 1uM” value rises from -78.2% to -3.18%.

Going from `CCOC(=O)CNc1c(-c2ccc(O)cc2)nc2ccc(Cl)cn12.Cl` to `O=C(Nc1ccc(-c2nc3ccccc3o2)cc1)c1cc(-n2cnnc2)ccc1Cl`, the “hERG current change (%, negative = inhibition) at 1uM” value rises from -13.3% to 6.74%.

Going from `O=C(NCCN1CCOCC1)c1cc([N+](=O)[O-])cc([N+](=O)[O-])c1` to `COc1cc(CN2CCN(Cc3ccc([N+](=O)[O-])cc3)CC2)c([N+](=O)[O-])cc1OC.O=C(O)C(=O)O`, the “hERG current change (%, negative = inhibition) at 1uM” value falls from 12.5% to -25.4%.

Going from `COc1ccc(NC(C)=O)cc1S(=O)(=O)N1CCN(C/C=C/c2ccccc2)CC1` to `COc1ccc(C)cc1NC(=O)CN1CCN(C/C=C/c2ccccc2)CC1`, the “hERG current change (%, negative = inhibition) at 1uM” value rises from -48.1% to -45.2%.

Going from `O=C(CN1CCN(C/C=C/c2ccccc2)CC1)Nc1ccc(F)cc1F` to `O=C(Nc1ccc(F)cc1F)N1CCN(C/C=C/c2ccccc2)CC1`, the “hERG current change (%, negative = inhibition) at 1uM” value rises from -87.4% to -15.3%.

Going from `Cc1ccccc1NC(=O)CCN1CCN(C/C=C/c2ccccc2)CC1` to `Cl.O=C(CCN1CCN(C/C=C/c2ccccc2)CC1)Nc1ccccc1Cl`, the “hERG current change (%, negative = inhibition) at 1uM” value rises from -72% to -47.6%.

First: Fc1ccc(NC(=S)N2CCN(C/C=C/c3ccccc3)CC2)c(F)c1
Second: Fc1ccccc1NC(=S)N1CCN(C/C=C/c2ccccc2)CC1
The “hERG current change (%, negative = inhibition) at 1uM” value of the first is higher: 13% for the first, 7.89% for the second.

Compared with `O=C(CCN1CCN(C/C=C/c2ccccc2)CC1)Nc1ccccc1F.O=C(O)C(=O)O`, `O=C(CCN1CCN(c2ccccc2)CC1)Nc1ccccc1F` is higher in “hERG current change (%, negative = inhibition) at 1uM” value: -81.2% for the first, 14.5% for the second.

Going from `O=C(O)CC(NC(=S)NCc1ccccc1)C(=O)O` (stereo not drawn) to `O=C(COc1ccccc1)N1CCN(C2CCCC2)CC1.O=C(O)C(=O)O`, the “hERG current change (%, negative = inhibition) at 1uM” value rises from -7.52% to 8.65%.

Going from `COc1ccc(CCNC(=O)CSc2nc3c(c(=O)n(C)c(=O)n3C)n2C(C)C)cc1OC` to `COc1cc(CN2CCN(Cc3ccc(C)cc3)CC2)c([N+](=O)[O-])cc1OC.O=C(O)C(=O)O`, the “hERG current change (%, negative = inhibition) at 1uM” value falls from -14.5% to -73.4%.

Compared with `CC(C)=CCc1c(O)cc2c(c1O)C(=O)CC(c1ccccc1)O2` (stereo not drawn), `COc1ccc(C=C2c3ccccc3C(=O)c3ccccc32)c(OC)c1` is lower in “hERG current change (%, negative = inhibition) at 1uM” value: 12.9% for the first, 7.49% for the second.

Going from `COc1cccc(-c2c(-c3cc(OC)cc(OC)c3)n(C)c3ccc(-c4ccc5[nH]ccc5c4)cc23)c1` to `COc1cccc(CN2CCN(C(=O)COc3ccc4ccccc4c3)CC2)c1`, the “hERG current change (%, negative = inhibition) at 1uM” value falls from 11.8% to 10.5%.

Going from `CCN1CCN(c2nc(-c3ccccc3Cl)nc3ccccc23)CC1.Cl` to `COc1ccc(C)cc1NC(=O)CCN1CCN(c2ccccc2)CC1`, the “hERG current change (%, negative = inhibition) at 1uM” value rises from -39.1% to 3.12%.

First: Cc1ccc(S(=O)(=O)N2CCN=C2SCc2ccc(Cl)c(Cl)c2)cc1
Second: O=C(COc1ccc(Cl)cc1)N1CCN(Cc2ccc([N+](=O)[O-])cc2)CC1.O=C(O)C(=O)O
The “hERG current change (%, negative = inhibition) at 1uM” value of the first is higher: 10.2% for the first, -76.4% for the second.

Compared with `Cc1nn(Cc2noc(C(=O)NCc3ccc4c(c3)OCO4)n2)c(C)c1Br`, `O=C(NCC1COc2ccccc2O1)c1ccc(NC(=O)c2ccco2)cc1` (stereo not drawn) is lower in “hERG current change (%, negative = inhibition) at 1uM” value: 1.08% for the first, -1.42% for the second.

First: O=C(CSc1nnc(COc2ccc(Cl)cc2)o1)NC1CCCCC1
Second: O=C(COc1ccc(Cl)cc1)N1CCN(C2CCCC2)CC1.O=C(O)C(=O)O
The “hERG current change (%, negative = inhibition) at 1uM” value of the first is higher: -2.69% for the first, -68.4% for the second.

Compared with `COc1ccc(C)cc1NC(=O)CCN1CCN(C/C=C/c2ccccc2)CC1`, `O=C(COc1ccc2ccccc2c1)N1CCN(Cc2ccncc2)CC1.O=C(O)C(=O)O` is higher in “hERG current change (%, negative = inhibition) at 1uM” value: -70.9% for the first, -14.8% for the second.

Compared with `COc1cccc(CN2CCN(Cc3cc(OC)c(OC)cc3[N+](=O)[O-])CC2)c1.O=C(O)C(=O)O`, `O=C(COc1ccc2ccccc2c1)N1CCN(C2CCN(Cc3ccccc3)CC2)CC1` is lower in “hERG current change (%, negative = inhibition) at 1uM” value: -18.5% for the first, -69.6% for the second.

With `O=C(COc1ccc(Br)cc1)N1CCN(C2CCCC2)CC1` the “hERG current change (%, negative = inhibition) at 1uM” value was -42.1%.
